PubChem BioAssay AID2546 (National Center for Advancing Translational Sciences (NCATS), 2010)
Out of some 310,000 compounds screened, about 11,000 (3.5%) were called active. About 8% were inconclusive and are not listed. The sample holds actives, similar compounds and a random draw of the others, so the mix is not that of the screen. Values without a mark were called inactive. The call rests on the fitted dose curve; in most records, active means well fitted inhibition curve with a large enough effect; inconclusive means small, poorly fitted or top-dose-only effect, or effect the other way; inactive means flat fitted curve, though single readings scatter.

assay: VP16 counterscreen qHTS for inhibitors of ROR gamma transcriptional activity; conditions: Drosophila S2 Gal4-VP16 UAS-luciferase, luminescence, 20 h; series mostly up to 53.6 µM; activity, negative = inhibition: at the top concentration;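 further: Gal4-VP16 expression switched on by copper sulfate through the metallothionein promoter; nearly all actives have a fitted effect of over 50% in size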
On the % scale 0 is the no-effect control and ±100 the full control effect; potency means the concentration at half of the fitted maximal effect.

Row | SMILES | activity, negative = inhibition [%] | Potency
1 | CS(=O)(=O)c1ccc2nc(NC(=O)c3ccc(N4CCCC4=O)cc3)sc2c1 | -7.58 | 
2 | Cc1cccc(NC(=S)NC(=O)c2ccc(Br)o2)c1 | -67.7 | 
3 | Cc1nc2c(c(=O)n1Cc1ccco1)c1nc3ccccc3nc1n2Cc1ccccc1 | -20.3 | 
4 | O=C(c1ccc(Cl)cc1)n1cnc2ccccc21 | -13 | 
5 | CCOC(=O)c1sc(NC(=O)c2cc(S(=O)(=O)N3CCOCC3)ccc2C)nc1C | 8.12 | 
6 | C/C(=N/NC(=S)Nc1ccccc1)c1ccc2c(c1)OCO2 |  | 4.47 µM (active)
7 | C=CCn1c(CCc2ccc(OC(C)C)cc2)n[nH]c1=S | -0.265 | 
8 | COC(=O)/C=C\C(=O)Nc1cccc([N+](=O)[O-])c1 |  | 1.26 µM (active)
9 | O=C(Nc1ccc(N2CCN(C(=O)c3ccccc3)CC2)c(Cl)c1)c1cccnc1 |  | 17.8 µM (active)
10 | Brc1cc(/C=N/n2cnnc2)oc1Br | -2.44 | 
11 | COc1ccccc1C(=O)N1CC2(C)CC1CC(C)(C)C2 (stereo not drawn) | -3.63 | 
12 | O=C(Nc1ccc(C(=O)NCc2ccccc2Cl)cc1)C1=CSCCO1 | -5.26 | 
13 | O=C(Nc1cccc(-c2nc3ccccc3[nH]2)c1)c1ccc(C(=O)Nc2cccc(-c3nc4ccccc4[nH]3)c2)cc1 |  | 2.82 µM (active)
14 | O=C1CN(C(=O)c2cc(F)cc(F)c2)c2ccccc2N1 | 2.04 | 
15 | COc1ccccc1C(=O)NC(=S)Nc1ccccc1N1CCCCC1 |  | 10 µM (active)
16 | C#CC(CCN1CCCCC1)(OC)c1ccccc1 (stereo not drawn) | -3.36 | 
17 | O=C(NC(=S)Nc1ccc(NC(=O)c2cccs2)cc1)c1ccc([N+](=O)[O-])cc1 | -16.7 | 
18 | Cc1cccc(NC(=O)c2sc3nc(N4CCOCC4)c4c(c3c2N)CCCC4)c1 | -11 | 
19 | Cc1cnc(NC(=O)CSc2c(Cl)cccc2Cl)s1 | -6.38 | 
20 | O=C(O)c1ccc(NC(=O)c2cn(-c3ccccc3)nc2-c2ccc(Cl)cc2)cc1 | -9.81 | 
21 | Cc1c(Cl)c([N+](=O)[O-])nn1CCCC(=O)Nc1cc(Cl)ccc1Cl | -0.0276 | 
22 | Cc1cc2oc(=O)cc(CN(C)Cc3ccc(OC(F)F)cc3)c2cc1Cl | -9.54 | 
23 | O=C(/C=C/c1cccc([N+](=O)[O-])c1)N1CCN(Cc2ccccc2)CC1 | 0.48 | 
24 | O=C(N/N=C/c1ccc(O)cc1)/C(=C/c1ccc([N+](=O)[O-])cc1)NC(=O)c1ccccc1 | 6.42 | 
25 | O=C(CCS(=O)(=O)c1ccccc1)NC1CCCC1 | -6.21 | 
26 | CCOC(=O)c1cc(C(=O)Nc2ccc(S(=O)(=O)Nc3ccc(OC)cc3)cc2)nn1C | -13.2 | 
27 | Clc1ccc(C2CC(c3cccs3)n3ncnc3N2)cc1Cl (stereo not drawn) |  | 17.8 µM (active)
28 | Clc1ccccc1-c1cc(NCCN2CCOCC2)ncn1 | -0.277 | 
